{
  "source": "paper PMC12864922",
  "about": "“TDP-43 directly inhibits mRNA accumulation in neurites through modulation of mRNA stability”",
  "binders": {"B1": {"name": "ENSMUSG00000031028.245|Tub (ssRNA)", "RNA": "GGGAGUUCUACAGUCCGACGAUCGCUUCGAUAUCCGCAUGCUAGCCCUCCAUUGGGAUGGCACCACUCAUCUGGUGGGCUUGGGAACUCCAAGCUCUUGCCUGUGUGCCAUCUGUGAGAAGCUUCUUGGAGCUGAGACACCAGAGGGAAGCAAAGAGCAUUUAGACAUUGCUUUUUGCUUUGAAAUAGAUAUGUUUGGAAACGCUAAGUAGAAGUUUAAAAAGUAGAGUCAUGUAGAGUCAUGCUUUGAAUAUGUGGGUCAUGCUUUAGAUAUGAAGAGGCUAUGCAGGUAAGGAGGCUGGAUCUCUUGCGGUCGCACUAGUGUGGAAUUCUCGGGUGUCAAGG"}, "B2": {"name": "ENSMUSG00000028439.189|Fam219a|1:11;21:28 (ssRNA)", "RNA": "GGGAGUUCUACAGUCCGACGAUCGCUUCGAUAUCCGCAUGCUAACACACACACAUGUACCCGACACACACAUGAGCCUAUCUGUCCAGGGAACCAGAUUGGUGUCCGAGAUGAGGAAAUGGCUGUGGCCUGGGAAAUCAGUGAGAGGCCGCUUGGGAAUGAGAAUGCAGUGGACUGAAAGCACAGCCUGGCCAUCUGGAACCUGGGUUCUGGUCCCAGCCUCGGCAUUCUCCCUGAGCUCCUAAGCAAUUCCCAGGCUUCUCUAGGGCUUCAGUUCUCACAACUGGAAAAUAAAGAGUAGCUGCUCUUGCGGUCGCACUAGUGUGGAAUUCUCGGGUGUCAAGG"}, "B3": {"name": "ENSMUSG00000031028.94|Tub (ssRNA)", "RNA": "GGGAGUUCUACAGUCCGACGAUCGCUUCGAUAUCCGCAUGCUAAGCUCUGGUGGUCAGCAGAAAGCACUCCCACUUCAAAAGGGCCCAUUAGGCCCAAAGGGGGUUAGGAGUGGUAGGGAUAGGUGCGUGGCAGGUCCCUGCUAGGAUUGCAGGGGCCUGGCCAUGUGUAUUAGCUGGAGGCUUAGAAUGCUAGCUCAUUUGUUGCUACAGAUUUGCCCAGUGCUUGCACACGUAAGAACCCAGCUCUCAAGGCCAAAUAUCUGAGUGGAUGGGGAUGAUAGGAGUCAUCCAGUAGACUCCCUCUCUUGCGGUCGCACUAGUGUGGAAUUCUCGGGUGUCAAGG"}, "B4": {"name": "ENSMUSG00000058297.426|Spock2 (ssRNA)", "RNA": "GGGAGUUCUACAGUCCGACGAUCGCUUCGAUAUCCGCAUGCUAGUGGCAGGCCCCAGGGGUCCAGAAGUUUGUCCCUCUCUAAAACGCUCCCCACCCCAUACUGCUUUUCACCCCACUGAGACCGAGUCCCACAAAGGUAGGCAGAACAGCUGUUCCUGGUGGGGCUGAAGGUUCCCAAGUAGCUUCUAGUUAAGCAAGCUUCGUGUUUCCUCAGGAGCAAGGUCACACAGGUCAGAUUAUUGUCGGUCCUGCGGGCCUCAUCCUUGAAUAAGCUGCCUGCCCAGUUCCUCCAUCCGUGUUCCCUCUUGCGGUCGCACUAGUGUGGAAUUCUCGGGUGUCAAGG"}},
  "note": "Over roughly 9,900 sequences, “r (bound/input frequency ratio)” has its median near 0.7; the highest 2% begin near 6.5. What follows is part of a selection rich in the highest values, with near analogues and random picks from the rest.",
  "data": [
    {"biological_target": "TDP-43 (Homo sapiens, UniProt Q13148 1-414)", "sequence (Q13148 whole entry)": "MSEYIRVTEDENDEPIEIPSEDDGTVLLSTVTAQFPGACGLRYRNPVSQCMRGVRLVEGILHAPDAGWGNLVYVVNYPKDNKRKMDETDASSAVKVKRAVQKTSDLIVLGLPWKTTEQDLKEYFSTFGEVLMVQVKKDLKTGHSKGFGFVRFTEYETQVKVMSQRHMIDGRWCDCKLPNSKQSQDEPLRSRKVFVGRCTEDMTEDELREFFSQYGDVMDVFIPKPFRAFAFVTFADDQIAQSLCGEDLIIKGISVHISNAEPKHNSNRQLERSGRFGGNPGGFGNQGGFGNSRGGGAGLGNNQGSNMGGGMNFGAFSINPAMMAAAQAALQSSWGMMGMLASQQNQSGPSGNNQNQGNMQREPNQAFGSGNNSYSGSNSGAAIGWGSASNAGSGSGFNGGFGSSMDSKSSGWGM", "test": "RNA Bind-n-Seq with designed 260-mer pool; 25 mM Tris-HCl, 150 mM KCl, 3 mM MgCl2, BSA (printed 500 mg/mL), 20 units/mL SUPERase IN; pH not stated; 500 nM RNA pool, 1 h, 4 C; TDP-43 5, 50, 500 nM; high values mean tight binding", "conditions": "protein: recombinant; tags: SBP (GST cleaved off with PreScission; pGEX-GST-SBP)", "in_short": "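Streptavidin beads captured recombinant SBP-tagged TDP-43 at 5, 50 or 500 nM, and the beads were incubated for 1 h at 4 °C with 500 nM of an in vitro-transcribed pool of 260-nt 3′ UTR oligos in 25 mM Tris-HCl, 150 mM KCl, 3 mM MgCl2, BSA and SUPERase IN. After washing, bound RNA was eluted with biotin, reverse transcribed, PCR-amplified and sequenced. Binding is reported as R, the mapped-read-normalized abundance of each oligo in the bound sample divided by its abundance in the input. Two independent protein batches served as duplicates.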", "values": [
      {"binder": "B1", "binding signal": "2.93 R (bound/input frequency ratio)"},
      {"binder": "B2", "binding signal": "0.604 R (bound/input frequency ratio)"},
      {"binder": "B3", "binding signal": "0.759 R (bound/input frequency ratio)"},
      {"binder": "B4", "binding signal": "0.272 R (bound/input frequency ratio)"}
    ]}
  ]
}
